Laboratory results taken from article PMC12136788.
Numbering of substitutions follows the chain as printed. The full ranking holds about 5,800 sequences; the median of “enrichment r” is about 0.68, and the highest 2% start at about 11. The full list was thinned out, with the highest values kept by preference.

B1: chr3:23980279:23980388:+|3pUTR|ENSG00000174738|unk|FALSE|unique (ssRNA)
RNA: GGGAGUUCUACAGUCCGACGAUCUUUUUCUUUUCCAAUAUAAAGUUUGCUGAAUGUACAAGAAGAGUUUAUCACUUAGGAUAUAGAAUUUUUUUAGGGGUUGGGGGAGGGGAUCUGUUAGGAAACUGUUACCUAUAAACAAAGCAACAGAGGAUUGAGCAUCA
B2: chr1:6525536:6525637:-|3pUTR|ENSG00000162408|msi1|total|mutant (ssRNA)
RNA: GGGAGUUCUACAGUCCGACGAUCACAGUUUGUGUGCCAUUAAAACAGAGAUUCCUCAGAAAGUUCUUCAGGGACCUGGUUAUCCGAAUCAGGAUAAAAAUAAGGAAACUGGGGCCAUUACAAUGUACCGAGAAGGAAGGAAGACAACAGAGGAUUGAGCAUCA
B3: chr1:85021069:85021276:-|CDS|ENSG00000055732|control|control|control (ssRNA)
RNA: GGGAGUUCUACAGUCCGACGAUCGAUAUGUUUGCCACGUUUGCAAAAAUGCAGCAAAAAAGUUACUUAGUCUGGCUGUUUAGUAGAAUUUACCUCUACUCAUUCAUCAGCCUCUUUAUAUAUAUGAUUUUAAGUCUUUUCAUUCAACAGAGGAUUGAGCAUCA
B4: chr1:42176760:42176861:-|3pUTR|ENSG00000198815|msi1|FALSE|bound_elsewhere (ssRNA)
RNA: GGGAGUUCUACAGUCCGACGAUCGUCGCUCAGAUGUCCUUUGAAGUGGGAGGGAAUCAAUCCGGGGAUAAUUUCAAAUGGAAUAGAGUAUUUUGAUAUUGUUCAUUCAGAGGGUGAUGUGUACAUAUCUAUAUUGUAUAUAUGCAACAGAGGAUUGAGCAUCA
B5: chr8:108778973:108784180:-|three_prime_utr|ENSG00000164841|control|control|control (ssRNA)
RNA: GGGAGUUCUACAGUCCGACGAUCAAGUUUAUUUCACAAACCAACAGCCAGUAAGUGUUUUUGUUCUCUAUGUGUCUUCUAUUUAGAAGAAAAGCCAUGUAAGAUGUAUAAGAAACCACAACCAGCCACACCUAUCCUUCUGAACAACAGAGGAUUGAGCAUCA
B6: ENSG00000072803:stop:overlap|stop_codon|ENSG00000072803|stop_codon|NA|stop_codon (ssRNA)
RNA: GGGAGUUCUACAGUCCGACGAUCCUGGAUACAGUAAACGGAAAGAAUCUUGGAAGAUGCUUGACUGCUGUCUUUUCUCAGACUAGUCUGAAAGGGAAAACCCCCAUUCAUUCUGGAUUGGUGGAUCUGAAGUACAAAAUAUUUCAACAGAGGAUUGAGCAUCA
B7: chrX:47571900:47572933:-|three_prime_utr|ENSG00000008056|control|control|control (ssRNA)
RNA: GGGAGUUCUACAGUCCGACGAUCAAACCUGACUCCUCCUGGCCCUAAAUCCGGUUCUCACAUGUGGAAUCCCCAAGUCCUUUUAGAACCCCACUCGUGGUCACUUCAGGAUCUACUUCUGUUUUAGAACCUCCACAUUCCUGACAACAGAGGAUUGAGCAUCA
B8: chr1:161190761:161190881:-|3pUTR|ENSG00000158859|msi1|FALSE|unique (ssRNA)
RNA: GGGAGUUCUACAGUCCGACGAUCUGCGGGUCACAGGAGGGAGGGGGAAGGCAGGGAGGGCCUGGGCCCCAGUUGUAUUUAUUUAGUAUUUAUUCACUUUUAUUUAGCACCAGGGAAGGGGACAAGGACUAGGGUCCUGGGGAACAACAGAGGAUUGAGCAUCA
B9: chr7:20412070:20412171:+|3pUTR|ENSG00000105855|msi1|total|mutant (ssRNA)
RNA: GGGAGUUCUACAGUCCGACGAUCCUUUUUUUUUAUAAUAAACUUCCAAGAUUUGCUGUCUUCCAGCACUUGAGUUAAAGUACCCGAUACUGCAUUUUGAUGAAGACUAACCCCAUCUCAUAUUCUACCCUAAAGAGAACUGAACAACAGAGGAUUGAGCAUCA
B10: chr15:93024873:93024975:+|3pUTR|ENSG00000173575|unk|total|mutant (ssRNA)
RNA: GGGAGUUCUACAGUCCGACGAUCGGUCCAGCUCUGAUUCGGGUCACCACUCCUGCACUUUGGCACCCCAUCCCAUUCCAGCCCCGUUCUGGCCUCCCACUUUGACGGGCACUUGGAGGAGGAGCUGACUGUGUGUGUACCAGCCAACAGAGGAUUGAGCAUCA
B11: chr7:80742902:80743013:-|3pUTR|ENSG00000075223|msi1_unk|total|mutant (ssRNA)
RNA: GGGAGUUCUACAGUCCGACGAUCUCAGAGUCACAGUUCCCUUUAUUUCACAUAAGCCCAAACUGACCGACAGUAACGGUGUUCCGUUUUAUACUAUAUUUGUGCUAUUUAAUUCUUUCUAUUUUCACAAUUAUUAAAUUGUGUCAACAGAGGAUUGAGCAUCA
B12: chr8:37861146:37861251:-|3pUTR|ENSG00000156675|unk|FALSE|unique (ssRNA)
RNA: GGGAGUUCUACAGUCCGACGAUCCUGUGCAGAGCAAGAAGAUGAUACUUAUUUUUGAAUUUGUAUUUUUAAAACUAGAUUUAUAGACUUUUUUUUUUUUUAACUAGGGCACUUGCUUCCUUCUUAGCUAAAAGCACCAGCUGACAACAGAGGAUUGAGCAUCA
B13: chr5:180576808:180576909:+|3pUTR|ENSG00000113300|unk|total|mutant (ssRNA)
RNA: GGGAGUUCUACAGUCCGACGAUCUAUUUUCCGUGUCCUAAAUAAUUUUCAAUAAUCUAUAAUCCCUAAAAUGCAAUAAAAACCCGUAUGUUUUCACGGUGUAUAUUUUUUUUCAAAAAUUCUGUAACAAAUAUAUUUAAUGUGCAACAGAGGAUUGAGCAUCA
B14: chr1:161190761:161190881:-|3pUTR|ENSG00000158859|msi1|total|mutant (ssRNA)
RNA: B8 RNA with U83C, A84C, U104C, A105C, U129C, A130C
B15: chr19:39539560:39539696:-|CDS|ENSG00000176396|unk|FALSE|unique (ssRNA)
RNA: GGGAGUUCUACAGUCCGACGAUCCGGGAACGGAGGCCUGGCUGCGUUGCCCUAUCUCCGUCUCCGCCACCCACUUAGCGUUUUAGGCAUCAAUUACCAGCAGUUUCUCCGCCACUAUCUGGAAAAUUACCCGAUUGCUCCCGGCAACAGAGGAUUGAGCAUCA
B16: chr19:18196783:18197469:-|three_prime_utr|ENSG00000105649|control|control|control (ssRNA)
RNA: GGGAGUUCUACAGUCCGACGAUCACUACCCGGGCCUGACCCGGCCCCUACCAGCCACGGGCACAAGACCCCUGCUCCUGACUUAGCCCGUCACCCUUAUUUAUUAUUGUAGCUAUUUAUUUAUUUAUUGAAGAUGUCCCCCAGCAACAGAGGAUUGAGCAUCA
B17: ENSG00000181035:stop:overlap|stop_codon|ENSG00000181035|stop_codon|NA|stop_codon (ssRNA)
RNA: GGGAGUUCUACAGUCCGACGAUCUGGGCAUCAGCUUCACCACCUUCGACCUCAUGCAGAUCCUGCUGCGGCACCUGCAGAGCUAGGGGACCCUGAGCUGCUCUCAGGACGGUGGACCGGUGACCCCUUUGUAUUCUGGGCCCACAACAGAGGAUUGAGCAUCA
B18: chr4:87473334:87473774:-|three_prime_utr|ENSG00000152583|control|control|control (ssRNA)
RNA: GGGAGUUCUACAGUCCGACGAUCCUUUCCAGCAUCCUCCUCUGUUCUAACCACUUCAGAAAUAUAUGCAGCUGUGAUACUUGUAGAUUUAUAUUUAGCAAAAUGUUAGCAUGUAUGACAAGACAAUGAGAGUAAUUGCUUGACCAACAGAGGAUUGAGCAUCA
B19: chr5:180576808:180576909:+|3pUTR|ENSG00000113300|unk|FALSE|unique (ssRNA)
RNA: B13 RNA with C83U, C84A

target: T1, UNK ZnF1-6 (called full-length) (human, UniProt Q9C0B0 30-357); assay: nsRBNS (natural sequence RNA bind-n-seq); RBNS binding buffer (assumed for nsRBNS): 25 mM Tris pH 7.5, 150 mM KCl, 3 mM MgCl2, 0.01% Triton X-100, 500 ug/ml BSA, 20 U/ml SUPERase-In, 4 C; UNK is unkempt and MSI1 is Musashi-1; names of the RNAs are library labels; protein concentration not given here; high values mean tight binding
T1 sequence: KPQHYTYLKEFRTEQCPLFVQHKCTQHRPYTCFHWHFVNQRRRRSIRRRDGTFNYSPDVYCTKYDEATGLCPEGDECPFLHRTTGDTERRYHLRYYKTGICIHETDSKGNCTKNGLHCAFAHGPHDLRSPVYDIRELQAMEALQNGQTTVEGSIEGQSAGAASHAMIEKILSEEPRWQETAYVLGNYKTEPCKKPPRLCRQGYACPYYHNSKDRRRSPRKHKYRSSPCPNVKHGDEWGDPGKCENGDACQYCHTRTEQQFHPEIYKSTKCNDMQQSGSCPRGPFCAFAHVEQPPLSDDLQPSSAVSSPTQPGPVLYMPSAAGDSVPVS

Question: B1 was tested. Which binding signal did it give?
Answer: 3.03 enrichment R

Question: How did the binding signal turn out when B2 was run?
Answer: 0.553 enrichment R

Question: With B3 as the binder, how does the binding signal read?
Answer: 1.95 enrichment R

Question: With B4 as the binder, how does the binding signal read?
Answer: 1.26 enrichment R

Question: B5 was tested. Which binding signal did it give?
Answer: 0.507 enrichment R

Question: For B6, which binding signal is on record?
Answer: 1.04 enrichment R

Question: For B7, which binding signal is on record?
Answer: 0.975 enrichment R

Question: With B8 as the binder, how does the binding signal read?
Answer: 32.9 enrichment R

Question: With B9 as the binder, how does the binding signal read?
Answer: 0.911 enrichment R

Question: Which binding signal does the source give for B10 here?
Answer: 4.11 enrichment R

Question: With B11 as the binder, how does the binding signal read?
Answer: 1.71 enrichment R

Question: Which binding signal does the source give for B12 here?
Answer: 53.1 enrichment R

Question: How did the binding signal turn out when B13 was run?
Answer: 10.6 enrichment R

Question: For B14, which binding signal is on record?
Answer: 2.05 enrichment R

Question: With B15 as the binder, how does the binding signal read?
Answer: 1.3 enrichment R

Question: How did the binding signal turn out when B16 was run?
Answer: 66 enrichment R

Question: With B17 as the binder, how does the binding signal read?
Answer: 1.2 enrichment R

Question: B18 was tested. Which binding signal did it give?
Answer: 2.1 enrichment R

Question: B19 was tested. Which binding signal did it give?
Answer: 20.9 enrichment R
